High-throughput results: PubChem BioAssay, National Center for Advancing Translational Sciences (NCATS)
KB-3-1 cytotox – kills parental KB-3-1 adenocarcinoma cells | Potency, µM (titrated, usually from 46.1 µM), usual class: cytotoxic | KB-3-1 viability, CellTiter-Glo ATP luminescence, 72 h | hit rate 1.4% among 400,000 | AID 1347075; further: on the % scale 0 is the no-effect control and ±100 the full control effect; nearly all actives have a fitted effect of over 60% in size
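Cells are dispensed, compounds pinned in, plates held at 37 °C for 72 h, then CellTiter-Glo is added and luminescence read after 10 minutes. Cell line: parental KB-3-1 in phenol-red-free DMEM, 10% FBS.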
KB-V1 MDR tox – KB-V1 MDR subline cytotoxicity. Potency, µM (titrated, usually from 46.1 µM), hits mostly cytotoxic. hit rate 3.4% among 400,000. AID 1347076. KB-V1 MDR cells viability, CellTiter-Glo, 72 h; further: on the % scale 0 is the no-effect control and ±100 the full control effect; nearly all actives have a fitted effect of over 60% in size
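Compound-treated KB-V1 multidrug-resistant cells, 72 h, 37 degrees C; viability by CellTiter-Glo. Fitted qHTS curves give the values.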
12-LOX inh – ALOX12 (human) lipoxygenase inhibition; P18054; purified 12hLO, xylenol orange hydroperoxide absorbance; Potency, µM (series often up to 108 µM), without a hit: at the top dose activity change, negative = inhibition, most hits filed as inhibitors; hit rate 1.1% among 580,000; AID 1671190; further: on the % scale 0 is the no-effect control and ±100 the full control effect
Target sequence (P18054 whole entry, looked up): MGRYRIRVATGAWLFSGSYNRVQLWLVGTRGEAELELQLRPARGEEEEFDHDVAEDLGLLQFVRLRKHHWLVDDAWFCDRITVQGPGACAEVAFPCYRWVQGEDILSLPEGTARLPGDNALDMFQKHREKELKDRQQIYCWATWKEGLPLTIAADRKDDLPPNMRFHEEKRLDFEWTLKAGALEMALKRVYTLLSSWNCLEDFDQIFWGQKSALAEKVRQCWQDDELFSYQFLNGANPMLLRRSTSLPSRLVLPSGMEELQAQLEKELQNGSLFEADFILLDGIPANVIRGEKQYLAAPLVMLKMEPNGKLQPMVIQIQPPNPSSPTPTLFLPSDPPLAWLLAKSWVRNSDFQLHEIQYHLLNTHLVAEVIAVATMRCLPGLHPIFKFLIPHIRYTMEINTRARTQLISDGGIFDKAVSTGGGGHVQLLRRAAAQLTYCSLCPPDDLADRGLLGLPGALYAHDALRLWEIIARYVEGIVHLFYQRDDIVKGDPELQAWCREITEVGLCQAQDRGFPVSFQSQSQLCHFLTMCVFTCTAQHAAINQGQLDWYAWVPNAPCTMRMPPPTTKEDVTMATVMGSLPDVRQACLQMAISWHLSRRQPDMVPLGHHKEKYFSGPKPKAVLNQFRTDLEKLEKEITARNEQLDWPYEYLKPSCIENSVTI
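Purified human 12hLO at 150 nM in 25 mM Hepes, 0.01% Triton X-100, pH 7.0, preincubated 15 min at room temperature with compound. Reaction started with 40 uM arachidonic acid, 30 min at room temperature. Hydroperoxide measured by Fe-xylenol orange, 573/405 nm absorbance ratio.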
MCF10A rereplic – inducers of DNA re-replication in MCF 10A breast cells | AID 624296 | MCF 10A DNA re-replication, Hoechst nuclear intensity, 48 h | Potency, µM (top dose mostly 46.1 µM), for inactives: at the highest dose activity, positive = re-replication, usual class: activators | hit rate 2.9% among 350,000; further: % of control where 0% means no effect; nearly all actives have a fitted effect of over 50% in size
SW480 rereplic – induces DNA re-replication in SW480 colon adenocarcinoma cells; SW480 DNA re-replication, Hoechst DNA content imaging, 48 h; hit rate 1.8% among 340,000; Potency, µM (titrated, usually from 46.1 µM), inactives show at the highest dose re-replication activation, most hits filed as activators; further: % of control where 0% means no effect; nearly all actives have a fitted effect of over 55% in size
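Quantitative HTS format with DMSO vehicle controls; 48 hr drug incubation at 37 C, then 40 min Hoechst staining and scanning imager measurement at 405 nm excitation.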
PINK1 expr mod – modulators of PINK1 expression | PINK1 immunofluorescence, high-content cytometry, 24 h | Potency, µM (titrated, usually from 76.6 µM), inactives show at the highest dose activation (PINK1 increase), actives largely listed as activators | hit rate 0.2% among 410,000 | AID 624263; active means well fitted activation curve with a large enough effect; inconclusive means small, poorly fitted or top-dose-only effect; cell line not stated here; further: % of control where 0% means no effect; nearly all actives have a fitted effect of over 65% in size
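PINK1 protein level read as immunofluorescence by microplate cytometer in a fixed, stained stable cell line after 24 h exposure to five compound concentrations, with CCCP as control.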
Numbers without * were called inactive; i = inactive; u = inconclusive; x = not tested or not shown; ! = repeats disagree; [ ] = dose if it differs, or a comment. The list is not random: actives were taken first. Their share in the collection is about 5.8%. Unless noted, the call rests on the fitted dose curve; in most records, active means well fitted curve in the direction sought with a large enough effect; inconclusive means small, poorly fitted or top-dose-only effect, or another doubt; inactive means no such curve, though single readings can be large; an effect the other way counts as inactive or inconclusive. Potency means the concentration at half of the fitted maximal effect.

SMILES	KB-3-1 cytotox	KB-V1 MDR tox	12-LOX inh	MCF10A rereplic	SW480 rereplic	PINK1 expr mod
Cc1ccc(CC2(OCCN(C)C)CCC(C(C)(C)C)CC2)cc1 (stereo unspecified)	u	18µM*	u	u	24%	-7%
O=C(NC(=S)NCc1cccnc1)c1ccccc1[N+](=O)[O-]	i	23µM*	-12%	1%	-32%	6%
CCN(CC(=O)Nc1ccc2c(c1)OCCO2)S(=O)(=O)c1cccs1	i	i	-23%	16µM*	-2%	2%
O=C(O)CCn1ncc2cc(OCC3CCN(C(=O)CC4CC4)CC3)ccc21	x	x	-17%[176 µM]	x	x	x
O=C(CN1CCN(c2nc(-c3ccc(Cl)cc3)cs2)CC1)NCc1ccco1	i	i	-18%	9.2µM*	11%	21%[38.3 µM]
COc1ccc2nc(N3C(=O)C(O)=C(C(=O)c4ccco4)C3c3ccc(C)o3)sc2c1 (stereo unspecified)	i	u	u	u	-6%	-1%
CC1(C(=O)Nc2ccc3c(c2)OCO3)Cc2c(-c3ccc4c(c3)OCO4)ccnc2O1 (stereo unspecified)	5.2µM*	u	-10%	x	x	2%
CC(=O)Oc1ccc2cc(-c3nc(-c4ccc(C)cc4)no3)c(=O)oc2c1	x	x	-20%	x	x	x
O=C(NNC(=O)c1cc(-c2ccc(Cl)cc2Cl)nc2ccccc12)Nc1ccccc1	u	23µM*	5%	u	u	4%
O=C(Cc1cccs1)N1CCC(Oc2ccccc2)C1 (stereo unspecified)	x	x	50µM*	x	x	x
CC(=O)c1cccc(NC(=S)NC(=O)c2cccc(C)c2)c1	u	18µM*	32µM*	-1%	-8%	0%
O=C(Cn1cncn1)NCc1cccc(OC(F)F)c1	i	i	-10%	10%	1%	0%
CCOC(=O)C1CCN([C@H]2CS(=O)(=O)C[C@@H]2S(=O)(=O)c2ccc(C)cc2)CC1	x	x	-13%	x	x	x
COc1ccc(C(C)=O)c(OCc2ccc(C#N)cc2)c1	x	x	-1%	x	x	x
COc1ccc(/C=C/C(=O)c2ccc(C(C)(C)C)cc2)c(OC)c1OC	x	x	-2%	x	x	x
Cc1ccc(CN2CCC3(CC2)Cc2ccccc2CNC3=O)cc1C	x	x	1%[6.33 µM]	x	x	x
COC(=O)c1ccccc1NC(=O)c1ccccc1OC	i	i	-17%	-1%	-2%	3%
COc1ccc(CNCc2ccccc2C(F)(F)F)cc1	i	i	u	u	u	5%
Cc1cc(NC(=O)/C=C/c2ccc(F)cc2)n(-c2nc3ccccc3[nH]2)n1	i	i	-8%	u	2%	5%
O=C(Nc1nc(-c2ccccc2)cs1)C1CCCN(S(=O)(=O)c2ccccc2)C1 (stereo unspecified)	i	u	u	8.2µM*	u	u
O=C(NCCO)c1cc2c(s1)CCC2	i	i	4%	0.25µM*	u	0%
O=C(Nc1cnc(N2CCC(N3CCCCC3)CC2)c(C(=O)O)c1)c1ccc(Br)cc1	i	i	40µM*	x	x	1%
CCOc1ccc2nc(NCCNC(=O)Nc3ccccc3)c(C#N)cc2c1	i	u	0%	u	u	9%
O=c1[nH]c2cc3c(cc2cc1C(c1nnnn1Cc1ccccc1)N1CCCCCC1)OCCO3 (stereo unspecified)	u	u	-8%	u	21µM*	-1%
Cc1ccc(S(=O)(=O)N2[C@@H](c3ccc(Cl)c(Cl)c3)C(C(=O)O)=C[C@H]2CC2CCCC2)cc1	i	i	28µM*	53%	6%	-1%
Cc1cc(NC(=O)Cc2ccccc2)c2ccccc2n1	i	i	3%	u	-27%	0%
O=C1C2C3C=CC(C3)C2C(=O)N1CCCCCCN1C(=O)C2C3C=CC(C3)C2C1=O (stereo unspecified)	u	18µM*	1%	11%	-2%	0%
O=C(Nc1ccccc1)[C@@H]1CC=C[C@@H]2CCN(Cc3ccc(Cl)c(Cl)c3)C(=O)[C@@H]21	i	21µM*!	3%	-3%	5%	6%
